Cycloheximide cs – Cycloheximide Counterscreen for Small Molecule Inhibitors of Shiga Toxin | cell reporter, cycloheximide protein synthesis inhibition counterscreen | max response, % | 12% of 300,000 active; in the data active means max response mostly above about 13%, no sharp cut-off; inactive means mostly below about 14%; further: read at 38.3 µM for the half of the compounds with a filed dose; 0% is about no effect
Pf growth 48h – Primary qHTS for delayed death inhibitors of the malarial parasite plastid, 48 hour incubation | AID 504832, 2011 | Potency, µM (series often up to 28.7 µM), inactives show top-dose activity change, negative = inhibition, actives largely listed as inhibitors | 5.9% of 310,000 active | P. falciparum luciferase growth in erythrocytes, 48 h; further: potency means the concentration at half of the fitted maximal effect; on the % scale 0 is the no-effect control and ±100 the full control effect
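Parasite viability was followed by luminescence of a genomically integrated firefly luciferase. Cultures held 0.1% parasitemia at 2% hematocrit (final), incubated under 5% CO2 at 37 C.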
Shiga toxin inh – A qHTS for Small Molecule Inhibitors of Shiga Toxin. Vero cells, Shiga toxin protein synthesis inhibition reporter. inhibition, % at 38.7 µM. 9.2% of 290,000 active; in the data active means inhibition mostly above about 28%, no sharp cut-off; inactive means mostly below about 43%; further: 0% is about no effect
Giardia FBPA inh – qHTS Assay for Inhibitors of Fructose-1,6-bisphosphate Aldolase from Giardia Lamblia. Potency, µM (series often up to 59.6 µM), for inactives: top-dose activity, negative = inhibition, most hits filed as inhibitors. purified Giardia FBPA. AID 2451, 2010. 0.71% of 290,000 active; further: potency means the concentration at half of the fitted maximal effect; on the % scale 0 is the no-effect control and ±100 the full control effect; nearly all actives have a fitted effect of over 55% in size
Target sequence (A8B2U2 whole entry, looked up): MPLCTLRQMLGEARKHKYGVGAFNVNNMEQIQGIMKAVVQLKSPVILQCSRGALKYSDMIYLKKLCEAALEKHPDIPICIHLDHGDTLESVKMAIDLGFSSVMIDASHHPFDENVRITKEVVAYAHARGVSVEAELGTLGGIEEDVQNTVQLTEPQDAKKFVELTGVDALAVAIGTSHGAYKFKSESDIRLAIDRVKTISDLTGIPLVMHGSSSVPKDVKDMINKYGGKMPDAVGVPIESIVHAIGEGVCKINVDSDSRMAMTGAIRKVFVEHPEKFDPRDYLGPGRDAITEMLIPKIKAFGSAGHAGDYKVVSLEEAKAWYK
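Giardia FBPA (40 nM reagent) was preincubated 10 min at RT with compound (up to 57.5 uM final), then substrate plus GAPDH/TPI/NAD/arsenate coupling system with diaphorase/resazurin was added; resorufin fluorescence (525/598 nm) was read after 20 min.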
Pf growth 96h – Primary qHTS for delayed death inhibitors of the malarial parasite plastid, 96 hour incubation; Potency, µM (top dose mostly 28.7 µM), for the others: at the top dose activity change, negative = inhibition, usual class: inhibitors; 6.9% of 320,000 active; P. falciparum luciferase reporter growth, 96 h; further: potency means the concentration at half of the fitted maximal effect; on the % scale 0 is the no-effect control and ±100 the full control effect
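P. falciparum expressing integrated firefly luciferase grown in erythrocytes (2% hematocrit, 0.05% parasitemia final) with compounds for 96 hours at 37 C, 5% CO2. Growth inhibition read as loss of luminescence after adding luciferase detection reagent.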
NS1 function inh – qHTS Assay for Inhibitors of Influenza NS1 Protein Function; 0.4% of 270,000 active; AID 2326, 2010; Potency, µM (top dose mostly 46.1 µM), for the others: at the top dose activity, positive = more growth; calls by dose curve; further: potency means the concentration at half of the fitted maximal effect; actives are rising curves; nearly all actives have a fitted effect of over 50% in size
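S. cerevisiae expressing influenza A NS1, grown in glucose, washed, then diluted 1:100 into pH 6.0 -URA galactose medium with 23 nl compound. Growth recovery read as OD600; NS1-free strain serves as control.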
Active calls of the source: *; [ ] = dose if it differs, or a comment. The list is not random: actives were taken first. Their share in the collection is about 21%. Unless noted, the call rests on the fitted dose curve; in most records, active means well fitted curve in the direction sought with a large enough effect; inconclusive means small, poorly fitted or top-dose-only effect, or another doubt; inactive means no such curve, though single readings can be large; an effect the other way counts as inactive or inconclusive.

For O=S(=O)(NCCc1csc(-c2cccnc2)n1)c1ccc(Cl)s1 the results were Cycloheximide cs -6.0, Shiga toxin inh -12.7, Giardia FBPA inh -4.5%, Pf growth 96h inconclusive and NS1 function inh -193.7%.
Screening COc1ccc(CNC(=O)C/C(C)=N/NC(=O)c2cnccn2)cc1 returned Cycloheximide cs 44.6*, Pf growth 48h 43.5%, Shiga toxin inh 71.4*, Giardia FBPA inh -10.3%, Pf growth 96h 19.4% and NS1 function inh -0.9%.
Screening O=C1OC2(c3ccccc31)c1cc(I)c(O)c(I)c1Oc1c2cc(I)c(O)c1I returned Cycloheximide cs -6.5, Pf growth 48h 13.1µM*, Shiga toxin inh 15.7, Giardia FBPA inh 15.8µM* and Pf growth 96h 8.28µM*.
Screening CSc1ccc(/C=N/NC(=O)c2ccccc2Cl)cc1 returned Cycloheximide cs 31.8*, Pf growth 48h -17.8%, Shiga toxin inh 91.3*, Giardia FBPA inh -1.4%, Pf growth 96h -65.5%[5.75 µM] and NS1 function inh -8.4%.
Screening COc1ccc(OC)c(S(=O)(=O)NCC(c2ccco2)S(=O)(=O)c2ccccc2)c1 (stereo unspecified) returned Pf growth 48h -4.5% and Pf growth 96h -19.4%.
Screening O=C(Cc1cccs1)NCCc1ccc(Cl)cc1 returned Cycloheximide cs -1.8, Pf growth 48h 4.2%, Shiga toxin inh -10.0, Pf growth 96h -18.6% and NS1 function inh 6.5%.
`O=C(Cc1nnc(NC(=O)c2ccccc2)s1)N/N=C/c1cccc(O)c1` gave Cycloheximide cs 13.7*, Pf growth 48h 28.2%, Shiga toxin inh 12.2, Giardia FBPA inh 7.0%, Pf growth 96h inconclusive and NS1 function inh 10.2%.
For Cc1nc2c(C(=O)N3CCCCC3)cnn2c(C)c1Cc1ccccc1F the results were Cycloheximide cs 71.3*, Pf growth 48h 43.8%, Shiga toxin inh 157.3*, Giardia FBPA inh 4.9%, Pf growth 96h 49.9% and NS1 function inh -47.5%.
Screening CCC(=Nc1ccccc1OC)C1=C(O)CC(c2ccccc2)CC1=O (stereo unspecified) returned Cycloheximide cs -9.5, Pf growth 48h -23.4%, Shiga toxin inh 21.3, Giardia FBPA inh -6.8% and Pf growth 96h 0.415µM*.
CN=c1scc(C)n1/N=C/c1ccc(O)c(O)c1O was read as Cycloheximide cs -11.1, Shiga toxin inh -15.2, Giardia FBPA inh 3.15µM*, Pf growth 96h -39.1% and NS1 function inh 10.5%.
Screening O=C(NCCc1ccc(F)cc1)c1ccc(NS(=O)(=O)c2ccc3[nH]c(=O)[nH]c3c2)cc1 returned Pf growth 48h -6.1% and Pf growth 96h inconclusive.
For COC(=O)c1ccc(NC(=O)c2cccc(C)c2[N+](=O)[O-])cc1 the results were Cycloheximide cs 21.6*, Pf growth 48h 56.6%, Shiga toxin inh 49.1, Giardia FBPA inh -5.5%, Pf growth 96h -9.8% and NS1 function inh -3.5%.
Screening Cc1cc(Cn2ccnc2)c(C)cc1Cn1ccnc1 returned Cycloheximide cs -1.5, Pf growth 48h 13.1µM*, Shiga toxin inh -8.2, Giardia FBPA inh -1.7%, Pf growth 96h inconclusive and NS1 function inh -0.5%.
`COc1ccc(C2CC(c3cccs3)=NN2C(=O)CSc2nc(=O)n3ccccc3n2)cc1` (stereo unspecified) gave Pf growth 48h 13.1µM* and Pf growth 96h 8.28µM*.
For CCC(C)(C)NC(=O)CN(C(=O)CCC(=O)Nc1nccs1)c1ccc(C)cc1 the results were Cycloheximide cs -2.9, Pf growth 48h -16.0%, Shiga toxin inh -4.9, Giardia FBPA inh 5.4%, Pf growth 96h inconclusive and NS1 function inh -5.4%.
For COC(=O)N[C@H](C[N+](=O)[O-])c1cccc(C)c1 the results were Giardia FBPA inh -0.1%.
Screening CN(C(=O)c1ccc2c(Cl)c3c(nc2c1)CCC3)c1ccccc1 returned Cycloheximide cs 45.0*, Pf growth 48h 95.9%, Shiga toxin inh 93.5*, Giardia FBPA inh 6.4%, Pf growth 96h inconclusive and NS1 function inh -37.2%.
For COc1ccc(Cn2nnnc2CN2CCOCC2)cc1 the results were Cycloheximide cs -1.7, Pf growth 48h -3.8%, Shiga toxin inh 4.1, Giardia FBPA inh 1.7%, Pf growth 96h 13.1µM* and NS1 function inh -2.2%.
Brc1ccsc1-c1csc(-c2ccncc2)n1 was read as Cycloheximide cs 43.0*, Shiga toxin inh 87.0*, Giardia FBPA inh 8.8%, Pf growth 96h inconclusive and NS1 function inh -49.5%.
`O=C(c1csnn1)N1CCC2(CC1)CCN(c1cccc(-c3ccccc3)c1)CC2` gave Giardia FBPA inh 0.6%.
For O=C(O)c1ccc(NC(=S)Nc2ccccc2)cc1 the results were Cycloheximide cs 15.7*, Pf growth 48h 49.4%, Shiga toxin inh -13.7, Giardia FBPA inh -2.7%, Pf growth 96h 81.8% and NS1 function inh 11.4%.
CC1CN(c2ncnc3c2oc2ccccc23)CC(C)O1 (stereo unspecified) was read as Cycloheximide cs 10.4, Pf growth 48h -21.4%, Shiga toxin inh 14.2, Giardia FBPA inh -12.9%, Pf growth 96h inconclusive and NS1 function inh -43.3%.
COc1ccc(Nc2nccc(-c3ccc([N+](=O)[O-])cc3)n2)cc1 was read as Cycloheximide cs -0.4, Pf growth 48h -0.3%, Shiga toxin inh 3.2, Giardia FBPA inh 10.2%, Pf growth 96h -25.8% and NS1 function inh 5.3%.
`O=[N+]([O-])c1ccc(C2CCCC/C2=N/OCc2ccc(F)cc2)c([N+](=O)[O-])c1` (stereo unspecified) gave Cycloheximide cs 6.8, Pf growth 48h 11.7µM*, Shiga toxin inh 11.2, Giardia FBPA inh -20.3%, Pf growth 96h inconclusive and NS1 function inh -2.8%.
Screening O=C(NC1CCCC1)C(c1ccncc1)N(CCCN1CCOCC1)C(=O)c1ccc(-c2ccccc2)[nH]1 (stereo unspecified) returned Cycloheximide cs -1.9, Pf growth 48h inconclusive, Shiga toxin inh -6.4, Giardia FBPA inh -0.5% and Pf growth 96h -9.1%.
`Nc1ccn([C@@H]2O[C@H](CO)[C@@H](O)[C@@H]2O)c(=O)n1` gave Cycloheximide cs -1.0, Pf growth 48h 19.8%, Shiga toxin inh 2.4, Giardia FBPA inh -8.3%, Pf growth 96h 37.6% and NS1 function inh 1.5%.
For CCCC(C(=O)NCc1ccco1)N(Cc1ccco1)C(=O)CNS(=O)(=O)c1ccccc1 (stereo unspecified) the results were Cycloheximide cs 1.1, Pf growth 48h -7.4%, Shiga toxin inh 3.8, Giardia FBPA inh -2.6%, Pf growth 96h inconclusive and NS1 function inh -0.6%.
O=C(/C=C/c1ccc2ccccc2n1)c1cc(Br)ccc1O was read as Cycloheximide cs 42.8*, Pf growth 48h inconclusive, Shiga toxin inh 80.5*, Giardia FBPA inh -22.4%, Pf growth 96h inconclusive and NS1 function inh 9.1%.
Nc1nc(SCc2ccc(Cl)cc2Cl)n[nH]1 was read as Cycloheximide cs 20.7*, Pf growth 48h 27.1%, Shiga toxin inh 27.4, Giardia FBPA inh -1.8% and NS1 function inh -3.2%.
